Common to all, as to experiment: DAPPL (digital affinity profiling via proximity ligation, sequencing); 10 mM Tris-HCl pH 7.5, 50 mM NaCl, 1 mM DTT, 4% glycerol, room temperature, 30 min; GST-TFs on glutathione beads, 16-mer random dsDNA library, 0.1% formaldehyde crosslink after washing; high values mean tight binding
One assay concerns the target T1, FEV (Homo sapiens, UniProt Q99581 1-238).
T1 sequence: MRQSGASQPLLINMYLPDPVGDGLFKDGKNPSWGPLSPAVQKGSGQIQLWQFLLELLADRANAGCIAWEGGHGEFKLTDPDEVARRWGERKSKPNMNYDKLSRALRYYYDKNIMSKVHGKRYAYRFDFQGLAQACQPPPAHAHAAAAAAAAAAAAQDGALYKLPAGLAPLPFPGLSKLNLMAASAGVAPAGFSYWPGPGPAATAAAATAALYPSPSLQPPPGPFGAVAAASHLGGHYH
The following applies: protein: recombinant; tags: N-terminal GST; dsDNA, one strand shown. The essentials: (§1)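 A tag-only sample was pooled with DNA-barcoded human transcription factors that had been expressed in yeast as GST fusions and captured on glutathione beads. The pools were incubated for 30 min at room temperature with 200 nmole of a random double-stranded 16-mer DNA library in Tris/NaCl/DTT/glycerol buffer, then washed, crosslinked with 0.1% formaldehyde, proximity-ligated (BsaI/T4 ligase, 1 h, 37 °C), PCR-amplified and sequenced on an Illumina NextSeq500. Binding signal is each hexamer's read frequency for a factor divided by its frequency for the tag-only sample.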

A further assay addresses ETV5 (Homo sapiens, UniProt P41161 1-510). The following applies: protein: recombinant; tags: N-terminal GST; dsDNA, one strand shown. The essentials:
as §1

A further assay concerns the target HSF1 (Homo sapiens, UniProt Q00613 1-529). The following applies: protein: recombinant; tags: N-terminal GST; chain copies: 3; dsDNA, one strand shown. In short, it runs like this: as §1
The target in the next assay is T2, SPIC (Homo sapiens, UniProt Q8N5J4 1-248).
T2 sequence: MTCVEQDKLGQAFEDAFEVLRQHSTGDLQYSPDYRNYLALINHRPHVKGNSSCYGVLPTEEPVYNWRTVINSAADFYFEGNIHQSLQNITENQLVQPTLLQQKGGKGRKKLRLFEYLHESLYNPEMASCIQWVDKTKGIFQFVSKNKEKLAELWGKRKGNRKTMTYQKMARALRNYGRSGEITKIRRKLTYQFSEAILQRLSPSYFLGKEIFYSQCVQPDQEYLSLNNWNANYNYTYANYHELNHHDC
The note with it: protein: recombinant; tags: N-terminal GST; dsDNA, one strand shown. In short, it runs like this:
as §1

A further assay has as its target ELF4 (Homo sapiens, UniProt Q99607 1-663). The note with it: protein: recombinant; tags: N-terminal GST; dsDNA, one strand shown. In short, it runs like this:
as §1

The next assay deals with T3, ELK4 (Homo sapiens, UniProt P28324-2 1-405).
T3 sequence: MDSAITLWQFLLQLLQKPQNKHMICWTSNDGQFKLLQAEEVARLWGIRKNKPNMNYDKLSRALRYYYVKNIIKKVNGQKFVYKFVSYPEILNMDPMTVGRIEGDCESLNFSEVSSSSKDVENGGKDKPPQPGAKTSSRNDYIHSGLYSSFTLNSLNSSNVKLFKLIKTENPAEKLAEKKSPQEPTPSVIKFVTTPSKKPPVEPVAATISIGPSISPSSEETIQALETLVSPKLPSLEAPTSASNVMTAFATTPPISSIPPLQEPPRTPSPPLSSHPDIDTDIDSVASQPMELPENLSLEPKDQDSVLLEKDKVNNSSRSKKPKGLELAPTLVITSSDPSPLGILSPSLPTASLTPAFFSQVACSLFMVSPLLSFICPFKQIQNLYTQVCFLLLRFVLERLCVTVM
The note with it: protein: recombinant; tags: N-terminal GST; dsDNA, one strand shown. In short, it runs like this:
as §1

Another assay concerns the target T4, ETV2 (Homo sapiens, UniProt O00321 1-342).
T4 sequence: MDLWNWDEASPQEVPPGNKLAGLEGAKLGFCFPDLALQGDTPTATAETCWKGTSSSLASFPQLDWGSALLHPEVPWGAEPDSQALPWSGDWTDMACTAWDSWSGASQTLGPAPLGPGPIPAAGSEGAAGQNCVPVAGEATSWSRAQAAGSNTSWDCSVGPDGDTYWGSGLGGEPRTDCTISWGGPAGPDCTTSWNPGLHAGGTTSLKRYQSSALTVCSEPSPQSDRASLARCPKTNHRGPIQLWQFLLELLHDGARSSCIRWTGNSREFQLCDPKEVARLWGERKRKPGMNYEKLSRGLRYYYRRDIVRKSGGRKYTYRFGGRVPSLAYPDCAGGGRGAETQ
The following applies: protein: recombinant; tags: N-terminal GST; dsDNA, one strand shown. The essentials:
as §1

The target in the next assay is T5, ELF3 (Homo sapiens, UniProt P78545 1-371).
T5 sequence: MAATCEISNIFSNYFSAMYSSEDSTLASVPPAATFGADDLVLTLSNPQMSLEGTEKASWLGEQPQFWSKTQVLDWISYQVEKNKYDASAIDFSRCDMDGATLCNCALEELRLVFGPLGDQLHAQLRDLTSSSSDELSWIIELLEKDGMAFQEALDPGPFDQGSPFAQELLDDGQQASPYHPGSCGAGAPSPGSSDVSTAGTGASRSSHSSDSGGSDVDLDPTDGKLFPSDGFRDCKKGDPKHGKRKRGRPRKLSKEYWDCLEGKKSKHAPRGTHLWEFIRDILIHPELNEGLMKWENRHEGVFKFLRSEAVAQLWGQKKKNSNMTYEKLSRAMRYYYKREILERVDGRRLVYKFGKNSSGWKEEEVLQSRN
The note with it: protein: recombinant; tags: N-terminal GST; dsDNA, one strand shown. In short, it runs like this: as §1

A further assay deals with CRX (Homo sapiens, UniProt O43186 1-299). The following applies: protein: recombinant; tags: N-terminal GST; dsDNA, one strand shown. The essentials:
as §1

A further assay deals with ETV1 (Homo sapiens, UniProt P50549 1-477). The note with it: protein: recombinant; tags: N-terminal GST; dsDNA, one strand shown. In short, it runs like this: as §1
Another assay deals with T6, ERF (Homo sapiens, UniProt P50548 1-548).
T6 sequence: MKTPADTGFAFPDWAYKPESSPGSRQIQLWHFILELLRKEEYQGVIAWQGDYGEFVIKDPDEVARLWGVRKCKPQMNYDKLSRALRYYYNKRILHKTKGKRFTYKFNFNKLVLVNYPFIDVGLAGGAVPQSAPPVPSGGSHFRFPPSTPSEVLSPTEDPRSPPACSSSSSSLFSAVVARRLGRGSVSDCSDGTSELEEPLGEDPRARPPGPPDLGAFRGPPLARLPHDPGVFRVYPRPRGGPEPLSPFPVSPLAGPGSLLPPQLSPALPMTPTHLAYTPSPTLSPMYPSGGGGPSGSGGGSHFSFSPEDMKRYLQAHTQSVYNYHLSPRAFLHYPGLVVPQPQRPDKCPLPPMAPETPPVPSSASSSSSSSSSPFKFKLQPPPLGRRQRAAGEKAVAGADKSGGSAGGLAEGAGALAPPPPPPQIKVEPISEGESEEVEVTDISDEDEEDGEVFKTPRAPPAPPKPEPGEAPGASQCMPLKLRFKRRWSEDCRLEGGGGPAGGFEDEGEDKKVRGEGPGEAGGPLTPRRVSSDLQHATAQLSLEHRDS
The note with it: protein: recombinant; tags: N-terminal GST; dsDNA, one strand shown. In short, it runs like this: as §1

The target of another assay is T7, ETV3L (Homo sapiens, UniProt Q6ZN32 1-361).
T7 sequence: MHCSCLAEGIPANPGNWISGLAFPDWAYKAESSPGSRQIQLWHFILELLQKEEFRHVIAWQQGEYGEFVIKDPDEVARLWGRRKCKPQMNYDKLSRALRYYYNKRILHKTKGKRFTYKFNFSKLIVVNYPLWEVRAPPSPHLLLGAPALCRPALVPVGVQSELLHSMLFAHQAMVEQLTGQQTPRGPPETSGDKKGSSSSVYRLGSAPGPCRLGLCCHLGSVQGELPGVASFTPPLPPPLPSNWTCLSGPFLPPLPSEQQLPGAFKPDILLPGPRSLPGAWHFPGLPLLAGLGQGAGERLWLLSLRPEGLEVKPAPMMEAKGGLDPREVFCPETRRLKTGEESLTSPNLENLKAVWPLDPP
The note with it: protein: recombinant; tags: N-terminal GST; dsDNA, one strand shown. In short, it runs like this:
as §1

The target of a further assay is T8, ETS2 (Homo sapiens, UniProt P15036 1-469).
T8 sequence: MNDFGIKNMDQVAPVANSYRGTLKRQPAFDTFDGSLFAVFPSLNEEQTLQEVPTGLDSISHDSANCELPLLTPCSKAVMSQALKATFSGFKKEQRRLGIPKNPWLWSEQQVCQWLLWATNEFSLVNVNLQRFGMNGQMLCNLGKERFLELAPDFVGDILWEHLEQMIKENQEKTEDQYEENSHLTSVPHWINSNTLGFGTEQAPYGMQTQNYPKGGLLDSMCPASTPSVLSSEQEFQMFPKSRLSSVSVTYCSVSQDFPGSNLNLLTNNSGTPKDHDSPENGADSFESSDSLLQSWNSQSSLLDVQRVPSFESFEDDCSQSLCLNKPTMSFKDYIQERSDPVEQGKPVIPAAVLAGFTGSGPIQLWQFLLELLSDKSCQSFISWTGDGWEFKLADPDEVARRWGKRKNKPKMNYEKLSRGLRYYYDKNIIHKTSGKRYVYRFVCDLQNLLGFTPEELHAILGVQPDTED
The following applies: protein: recombinant; tags: N-terminal GST; dsDNA, one strand shown. In short, it runs like this:
as §1

Another assay addresses T9, SPDEF (Homo sapiens, UniProt O95238 1-335).
T9 sequence: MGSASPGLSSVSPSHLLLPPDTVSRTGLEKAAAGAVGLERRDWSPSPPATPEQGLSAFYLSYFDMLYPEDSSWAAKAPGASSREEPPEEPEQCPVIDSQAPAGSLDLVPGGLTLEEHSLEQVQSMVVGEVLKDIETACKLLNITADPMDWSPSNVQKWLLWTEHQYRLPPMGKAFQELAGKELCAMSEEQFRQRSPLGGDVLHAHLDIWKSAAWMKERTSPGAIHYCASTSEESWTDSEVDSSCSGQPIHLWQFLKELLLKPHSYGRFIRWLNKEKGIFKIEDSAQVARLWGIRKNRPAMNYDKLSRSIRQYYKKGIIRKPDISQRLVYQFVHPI
The following applies: protein: recombinant; tags: N-terminal GST; dsDNA, one strand shown. In short, it runs like this:
as §1

The target in another assay is T10, ETV7 (Homo sapiens, UniProt Q9Y603 1-341).
T10 sequence: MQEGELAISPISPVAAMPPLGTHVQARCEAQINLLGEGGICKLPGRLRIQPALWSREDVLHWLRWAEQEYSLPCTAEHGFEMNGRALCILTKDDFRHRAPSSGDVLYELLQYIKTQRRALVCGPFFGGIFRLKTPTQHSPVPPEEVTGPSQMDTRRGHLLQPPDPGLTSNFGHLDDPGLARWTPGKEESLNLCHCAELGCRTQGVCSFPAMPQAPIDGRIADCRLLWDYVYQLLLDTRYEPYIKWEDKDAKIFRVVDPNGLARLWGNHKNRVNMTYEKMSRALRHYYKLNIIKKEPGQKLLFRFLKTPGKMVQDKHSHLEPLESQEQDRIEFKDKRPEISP
The note with it: protein: recombinant; tags: N-terminal GST; dsDNA, one strand shown. In short, it runs like this:
as §1

The target in another assay is T11, ELF5 (Homo sapiens, UniProt Q9UKW6-2 1-255).
T11 sequence: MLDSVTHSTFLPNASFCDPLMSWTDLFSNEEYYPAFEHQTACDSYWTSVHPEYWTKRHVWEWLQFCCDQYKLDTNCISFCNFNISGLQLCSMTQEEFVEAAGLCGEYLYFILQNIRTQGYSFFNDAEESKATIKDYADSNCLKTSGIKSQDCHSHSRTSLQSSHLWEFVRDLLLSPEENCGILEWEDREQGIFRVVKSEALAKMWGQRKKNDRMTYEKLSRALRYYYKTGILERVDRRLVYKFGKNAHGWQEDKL
The note with it: protein: recombinant; tags: N-terminal GST; dsDNA, one strand shown. In short, it runs like this:
as §1

In the next assay the target is T12, ETV3 (Homo sapiens, UniProt P41162-2 1-143).
T12 sequence: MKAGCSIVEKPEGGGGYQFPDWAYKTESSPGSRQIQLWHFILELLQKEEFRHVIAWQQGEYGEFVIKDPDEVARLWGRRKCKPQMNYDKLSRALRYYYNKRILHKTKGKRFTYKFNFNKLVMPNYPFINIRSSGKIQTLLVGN
The note with it: protein: recombinant; tags: N-terminal GST; dsDNA, one strand shown. The essentials:
as §1

The target of another assay is ETV6 (Homo sapiens, UniProt P41212 1-452). The note with it: protein: recombinant; tags: N-terminal GST; dsDNA, one strand shown. In short, it runs like this:
as §1

For one sequence, binding signal results are on record in paper PMC7862700, “An all-to-all approach to the identification of sequence-specific readers for epigenetic DNA modifications on cytosine”.

CRX, sequence (O43186 whole entry): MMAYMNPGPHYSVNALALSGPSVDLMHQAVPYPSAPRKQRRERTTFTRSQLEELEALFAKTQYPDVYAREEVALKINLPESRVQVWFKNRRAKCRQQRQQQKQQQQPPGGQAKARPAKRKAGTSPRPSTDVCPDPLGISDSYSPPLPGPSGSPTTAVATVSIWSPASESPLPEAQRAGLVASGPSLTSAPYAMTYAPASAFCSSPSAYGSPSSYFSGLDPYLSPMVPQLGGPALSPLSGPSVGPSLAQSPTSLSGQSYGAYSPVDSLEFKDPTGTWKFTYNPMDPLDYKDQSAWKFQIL
ELF4, sequence (Q99607 whole entry): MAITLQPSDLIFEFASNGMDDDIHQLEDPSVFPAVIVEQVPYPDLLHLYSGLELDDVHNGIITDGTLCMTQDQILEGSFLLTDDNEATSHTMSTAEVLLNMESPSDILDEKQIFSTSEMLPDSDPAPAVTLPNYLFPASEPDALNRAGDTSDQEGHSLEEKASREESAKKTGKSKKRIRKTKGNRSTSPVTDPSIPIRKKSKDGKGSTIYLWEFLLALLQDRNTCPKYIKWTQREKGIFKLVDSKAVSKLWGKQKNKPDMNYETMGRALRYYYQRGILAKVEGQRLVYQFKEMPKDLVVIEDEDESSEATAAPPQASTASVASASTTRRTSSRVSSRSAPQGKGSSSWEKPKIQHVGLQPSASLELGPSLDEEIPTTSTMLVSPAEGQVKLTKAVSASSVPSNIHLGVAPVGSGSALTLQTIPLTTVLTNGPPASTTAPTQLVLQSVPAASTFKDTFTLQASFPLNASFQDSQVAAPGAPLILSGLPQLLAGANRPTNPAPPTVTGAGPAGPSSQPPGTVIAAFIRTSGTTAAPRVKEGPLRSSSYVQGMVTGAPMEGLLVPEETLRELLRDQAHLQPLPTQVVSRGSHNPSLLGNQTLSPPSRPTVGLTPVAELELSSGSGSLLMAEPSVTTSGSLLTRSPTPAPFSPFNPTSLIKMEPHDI
ETV1, sequence (P50549 whole entry): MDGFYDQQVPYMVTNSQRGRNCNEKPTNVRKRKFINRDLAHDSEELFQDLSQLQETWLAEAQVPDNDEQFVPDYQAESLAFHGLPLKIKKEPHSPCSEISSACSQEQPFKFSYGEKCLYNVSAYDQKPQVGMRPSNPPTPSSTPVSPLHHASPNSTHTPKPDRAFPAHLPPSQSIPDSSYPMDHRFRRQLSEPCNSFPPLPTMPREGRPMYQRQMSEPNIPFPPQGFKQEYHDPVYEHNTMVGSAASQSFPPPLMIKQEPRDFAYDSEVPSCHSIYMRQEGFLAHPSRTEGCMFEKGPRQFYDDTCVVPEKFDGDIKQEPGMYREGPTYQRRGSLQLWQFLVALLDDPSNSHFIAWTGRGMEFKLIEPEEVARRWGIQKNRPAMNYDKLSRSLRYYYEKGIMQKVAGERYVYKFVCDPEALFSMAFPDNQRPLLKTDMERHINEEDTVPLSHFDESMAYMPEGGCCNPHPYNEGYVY
HSF1, sequence (Q00613 whole entry): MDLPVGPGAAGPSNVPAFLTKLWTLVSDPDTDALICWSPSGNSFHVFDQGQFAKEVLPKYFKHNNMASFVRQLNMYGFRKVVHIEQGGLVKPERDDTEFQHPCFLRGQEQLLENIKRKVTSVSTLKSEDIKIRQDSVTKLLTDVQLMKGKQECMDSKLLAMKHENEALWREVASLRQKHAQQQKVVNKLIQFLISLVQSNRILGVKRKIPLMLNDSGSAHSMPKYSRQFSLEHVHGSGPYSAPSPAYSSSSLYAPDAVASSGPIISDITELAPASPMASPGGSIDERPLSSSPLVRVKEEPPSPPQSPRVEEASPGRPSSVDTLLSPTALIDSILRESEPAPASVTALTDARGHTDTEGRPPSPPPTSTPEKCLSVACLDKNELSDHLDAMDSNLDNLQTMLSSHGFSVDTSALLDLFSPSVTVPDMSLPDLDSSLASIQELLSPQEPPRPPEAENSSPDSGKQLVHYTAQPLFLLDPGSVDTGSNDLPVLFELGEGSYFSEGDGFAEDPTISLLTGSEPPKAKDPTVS
ETV5, sequence (P41161 whole entry): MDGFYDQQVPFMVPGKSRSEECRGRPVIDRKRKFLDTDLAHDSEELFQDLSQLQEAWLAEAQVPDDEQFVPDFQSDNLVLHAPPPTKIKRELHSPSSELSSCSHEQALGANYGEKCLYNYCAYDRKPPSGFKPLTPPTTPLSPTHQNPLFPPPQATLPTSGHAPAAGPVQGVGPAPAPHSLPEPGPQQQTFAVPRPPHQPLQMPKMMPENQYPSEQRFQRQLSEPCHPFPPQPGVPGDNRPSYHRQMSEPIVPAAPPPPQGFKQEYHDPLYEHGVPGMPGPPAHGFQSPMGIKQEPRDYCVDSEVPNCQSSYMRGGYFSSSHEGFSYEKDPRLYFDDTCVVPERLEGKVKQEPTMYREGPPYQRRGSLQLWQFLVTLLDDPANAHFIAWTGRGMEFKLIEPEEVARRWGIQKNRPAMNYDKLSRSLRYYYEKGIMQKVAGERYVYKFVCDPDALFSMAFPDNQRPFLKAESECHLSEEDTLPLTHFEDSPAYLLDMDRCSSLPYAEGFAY
ETV6, sequence (P41212 whole entry): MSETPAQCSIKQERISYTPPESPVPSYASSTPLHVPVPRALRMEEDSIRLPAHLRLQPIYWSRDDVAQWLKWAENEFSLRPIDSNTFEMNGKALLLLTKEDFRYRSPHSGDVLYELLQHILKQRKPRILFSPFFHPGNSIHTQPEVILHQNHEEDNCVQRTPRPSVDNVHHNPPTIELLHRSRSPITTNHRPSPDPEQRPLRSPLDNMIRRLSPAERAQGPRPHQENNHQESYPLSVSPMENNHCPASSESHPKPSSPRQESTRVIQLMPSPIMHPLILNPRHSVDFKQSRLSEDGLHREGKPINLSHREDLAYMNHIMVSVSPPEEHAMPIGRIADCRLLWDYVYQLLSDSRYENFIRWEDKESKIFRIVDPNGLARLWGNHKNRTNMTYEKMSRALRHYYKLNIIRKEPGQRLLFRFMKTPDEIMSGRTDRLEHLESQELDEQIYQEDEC

In the case of CGTTTT, the binding signal with FEV was 1.19 fold enrichment (6-mer frequency, TF over GST control); with ETV5, 1.21 fold enrichment (6-mer frequency, TF over GST control); with HSF1, 1.12 fold enrichment (6-mer frequency, TF over GST control); with SPIC, 1.29 fold enrichment (6-mer frequency, TF over GST control); with ELF4, 1.16 fold enrichment (6-mer frequency, TF over GST control); with ELK4, 1.22 fold enrichment (6-mer frequency, TF over GST control). Also, the binding signal in the assay with ETV2 was 1.35 fold enrichment (6-mer frequency, TF over GST control); with ELF3, 1.08 fold enrichment (6-mer frequency, TF over GST control); with CRX it was 1.04 fold enrichment (6-mer frequency, TF over GST control); with ETV1, 1.17 fold enrichment (6-mer frequency, TF over GST control); with ERF it was 1.15 fold enrichment (6-mer frequency, TF over GST control); with ETV3L, 1.29 fold enrichment (6-mer frequency, TF over GST control). The binding signal was 1.16 fold enrichment (6-mer frequency, TF over GST control) with ETS2; 1.14 fold enrichment (6-mer frequency, TF over GST control) with SPDEF; 1.25 fold enrichment (6-mer frequency, TF over GST control) in the assay with ETV7; 1.14 fold enrichment (6-mer frequency, TF over GST control) with ELF5; 1.21 fold enrichment (6-mer frequency, TF over GST control) in the assay with ETV3; 1.24 fold enrichment (6-mer frequency, TF over GST control) with ETV6.
